From ChEMBL document CHEMBL3988442, “University of Dundee, Small-Polar-MMV Screening Library” (2021)

These compounds were tested against AMP-activated protein kinase, AMPK (Homo sapiens) (UniProt P54646+O43741+P54619+Q9UGJ0+Q9Y478+Q13131+Q9UGI9) (assay: AMP-dependent Kinase enzyme assay. An in vitro enzyme assay that detects ADP turnover that is directly proportional to AMPK activity. This uses naive AMPK that is activated during the assay with MK-8722). Settings: 30 µM.
Format: functional
Parameters: scale not given: direction of the effect not stated beside the values

| SMILES | Percent Effect |
| --- | --- |
| Cc1cc(C)nc(N2CCCC(C)(c3[nH]ncc3C(=O)N(C)C)C2)n1 (stereo not given) | 4.6% |
| CSc1ccc(CNC2CCCc3c2cnn3C)cc1 (stereo not given) | 7.44% |
| O=C(CNC(=O)c1ccccc1I)NCc1ccccc1F | 4.78% |
| O=C(CC1C=CCC1)N1CCc2ncnc(NCc3ccon3)c2CC1 (stereo not given) | 21.6% |
| CC1CCN(c2ncc(-c3ccccc3F)c(-c3nccn3C)n2)CC1 | 15.2% |
| CCOc1ccccc1C(=O)NCc1nncn1C1CC1 | -9.44% |
| Cc1nc(-c2ccnn2C)cc(C2CCCN(S(C)(=O)=O)C2)n1 (stereo not given) | 13.9% |
| Cc1cc(C)n(CCN(C)c2ccc(-c3nc(C4CC4)no3)cn2)n1 | 5.62% |
| O=C(CCOc1ccc(Cl)cc1)NCCCn1cccn1 | -3.71% |
| Clc1cc(NCc2ccncc2)nc2[nH]ccc12 | -59.2% |
| COc1ccc(CN2C[C@@H]3CC[C@H](C2)N(S(C)(=O)=O)C3)cc1 | 12.6% |
| Cc1ncccc1CNC(CCO)C1CCCCC1 (stereo not given) | -0.143% |
| O=C(NCc1nnc2n1CCC2)c1ccc(C2CCCO2)s1 (stereo not given) | 1.37% |
| COc1c(C)cnc(CN2CCCC2c2noc(C3CC3)n2)c1C (stereo not given) | -14.3% |
| NC(=O)C1CCCN1Cc1nccn1CC(F)(F)F (stereo not given) | 1.35% |
| Cc1cc(N2CCC(O)(C(=O)O)CC2)nc2ccccc12 | 3.47% |
| COC1CCN(S(=O)(=O)N2CC[C@@](O)(C3CCC3)[C@H](C)C2)CC1 | -3.56% |
| Cc1nc(C(NS(=O)(=O)N(C)C)c2ccccc2F)no1 (stereo not given) | -2.57% |
| COc1cccc(-c2ncc(CN3CC[C@H]4CC[C@@H](C3)N4)s2)c1 | 7.14% |
| Cc1ccc(CNC(=O)NCc2ccco2)s1 | 2.27% |
